RE007 growth inh: less growth of the S. pombe RE007 Vpr strain. S. pombe RE007 Vpr strain, BacTiter-Glo ATP luminescence, 24 h. Potency, µM (doses to about 92.2 µM), usual class: inhibitors. 0.21% of 360,000 active. AID 651644; active means well fitted falling curve with a large enough effect; inconclusive means small, poorly fitted or top-dose-only effect; inactive means no such curve, though single readings can be large or run the other way; further: nearly all actives have a fitted effect of over 50% in size
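Fission yeast strain RE007, carrying one chromosomally integrated HIV-1 vpr copy, was seeded at OD 0.01 in PMG+AL medium with 23 nL pinned compound. After 24 h at 30 °C and 99% humidity, viability was read by BacTiter-Glo luminescence.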
NS1 function inh: inhibitors of influenza NS1 protein function | Potency, µM (highest dose often 46.1 µM) | 0.4% of 270,000 active | AID 2326; calls by dose curve; further: actives are rising curves; nearly all actives have a fitted effect of over 50% in size
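S. cerevisiae expressing influenza A NS1, grown in glucose, washed, then diluted 1:100 into pH 6.0 -URA galactose medium with 23 nl compound. Growth recovery read as OD600; NS1-free strain serves as control.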
Pf growth 96h: P. falciparum growth inhibition at 96 hours; P. falciparum luciferase reporter growth, 96 h; Potency, µM (doses to about 28.7 µM), usual class: inhibitors; 6.9% of 320,000 active; AID 504834
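Cell-based qHTS: luciferase-tagged P. falciparum in erythrocytes (2% hematocrit, 0.05% parasitemia final) incubated with compounds for 96 hours, 37 C, 5% CO2; luciferase detection reagent then added and luminescence measured.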
Pf growth 48h: P. falciparum growth inhibition at 48 hours (one generation); 5.9% of 310,000 active; Potency, µM (titrated, usually from 28.7 µM), actives largely listed as inhibitors; AID 504832; P. falciparum luciferase growth in erythrocytes, 48 h
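A one-generation exposure of luciferase-tagged malaria parasites in RPMI 1640/Albumax erythrocyte culture, 37 C and 5% CO2. Inhibition is inferred from decreased luminescence after adding detection reagent.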
SARS PLpro yeast: blocks SARS-CoV papain-like protease in a yeast assay; 0.19% of 330,000 active; Potency, µM (series often up to 32.9 µM), usual class: activators; S. cerevisiae expressing SARS-CoV PLpro, growth rescue; calls by dose curve; further: nearly all actives have a fitted effect of over 55% in size
Large screens that a line does not name were inactive. Sampled rows, rich in hits. Any-hit rate of the full collection: about 9.5%. Unless noted, the call rests on the fitted dose curve; in most records, active means well fitted inhibition curve with a large enough effect; inconclusive means small, poorly fitted or top-dose-only effect, or another doubt; inactive means no such curve, though single readings can be large or run the other way.

COc1ccc(N2CCN(c3ncnc4scc(-c5ccc(C)cc5)c34)CC2)cc1	Pf growth 96h inconclusive, Pf growth 48h inconclusive
CCN(CC(=O)Nc1c(F)cccc1F)C(=O)COc1cccc2c1OC(C)(C)C2	Pf growth 96h inconclusive (no result: NS1 function inh)
O=C1CCN(Cc2nc(-c3ccc(Cl)cc3)no2)CCN1	Pf growth 96h 10.4µM
CC(=O)N1c2ccc(S(=O)(=O)N3CCCC(C(=O)NCc4ccccc4Cl)C3)cc2CC1C (configuration not stated)	Pf growth 96h inconclusive, Pf growth 48h inconclusive
Cc1cccn2c(=O)c3c(nc12)N1CCCCCC1C1(C3)C(=O)N(C)C(=O)N(C)C1=O (configuration not stated)	Pf growth 96h 2.62µM, Pf growth 48h inconclusive
Cn1ccnc1Sc1nc(Nc2cccc(Cl)c2)nc(N2CCOCC2)n1	Pf growth 48h 8.28µM (no result: Pf growth 96h)
CCOCc1[nH]c(=S)[nH]c(=O)c1Cc1ccc(OC(C)C)cc1	Pf growth 48h inconclusive
COc1ccc(C(=O)OCC(=O)Nc2sccc2C(N)=O)cc1[N+](=O)[O-]	none (no result: NS1 function inh)
COc1ccc(COC(=O)CCNC(=O)c2ccc(Cl)cc2)cc1	none (no result: NS1 function inh, SARS PLpro yeast)
CC(C)(CO)NS(=O)(=O)c1ccc2c(c1)Cc1cc(S(=O)(=O)NC(C)(C)CO)ccc1-2	Pf growth 48h inconclusive
CC(C)OC(=O)Cc1ccccc1	none (no result: NS1 function inh)
O=C(c1cc(S(=O)(=O)N2CCCCC2)ccc1F)N1CCCCC1	Pf growth 96h inconclusive, Pf growth 48h 2.3µM
CCOc1cccc2cc(C(=O)NCc3ccc(OC)cc3)c(=N)oc12	Pf growth 96h 10µM, Pf growth 48h inconclusive
CN1CCc2c(C#N)c(N3CCOCC3)nc(NCC3CCCO3)c2C1 (configuration not stated)	Pf growth 96h inconclusive, Pf growth 48h inconclusive
COc1cc(NC(=O)C2(C)CCCN(C(C)C)C2)cc(OC)c1OC (configuration not stated)	none (no result: NS1 function inh, Pf growth 96h, Pf growth 48h, SARS PLpro yeast)
COC1=C(Nc2ccccc2)C(=O)c2ccccc2C1=O	RE007 growth inh inconclusive, Pf growth 96h 1.9µM, Pf growth 48h 5.9µM
O=C(NC(=S)NC1C2CC3CC(C2)CC1C3)c1ccccc1 (configuration not stated)	Pf growth 96h 10.4µM
Cc1c(CCOC(=O)C23CC4CC(CC(C4)C2)C3)sc[n+]1Cc1ccccc1	Pf growth 48h 3.3µM
O=c1nc(N/N=C/c2c[nH]c3ccccc23)cn[nH]1	Pf growth 96h 0.41µM
CCC(C(=O)NCCc1ccccc1OC)n1nc(C)c2c(C)n(-c3ccccc3)nc2c1=O (configuration not stated)	Pf growth 96h 12µM
Cn1c(=O)c(C(=O)COC(=O)c2cc(C3CC3)nc3ccccc23)c(N)n(Cc2ccccc2)c1=O	Pf growth 96h 9.3µM, Pf growth 48h inconclusive
Cc1ccc(S(=O)(=O)N2CCC(=O)N(C(COCc3ccccc3)Cc3ccccc3)CC2)cc1 (configuration not stated)	Pf growth 96h 10.4µM, Pf growth 48h 10.4µM
Cc1[nH]n(-c2ccccc2)c(=O)c1C(C[N+](=O)[O-])c1ccc(F)cc1 (configuration not stated)	RE007 growth inh inconclusive, Pf growth 96h inconclusive, Pf growth 48h inconclusive
CCC(C)n1c(SCC(=O)Nc2cc(C(C)(C)C)nn2-c2ccccc2)nc2ccccc2c1=O (configuration not stated)	NS1 function inh inconclusive, Pf growth 96h 5.86µM, Pf growth 48h 10.4µM
COc1ccc(-n2ncc(C(C)NS(=O)(=O)c3ccc(C)s3)c2C)cc1 (configuration not stated)	Pf growth 96h 8.3µM
COc1cc(/C=C2\C(=O)NN(c3ccccc3)C2=O)ccc1OCC(N)=O	none (no result: RE007 growth inh, NS1 function inh)
COc1cccc(CN(C)C(=O)c2cccc(NC(=O)CC3SC(N4CCCCC4)=NC3=O)c2)c1OC (configuration not stated)	Pf growth 96h 9.28µM, Pf growth 48h 10.4µM (no result: NS1 function inh)
COc1ccc(C2c3c(ccc4ccccc34)Oc3ncn4nc(Cc5ccc(OC)c(OC)c5)nc4c32)cc1 (configuration not stated)	Pf growth 96h inconclusive, Pf growth 48h inconclusive (no result: RE007 growth inh)
O=C(c1nc[nH]c1C(=O)N1CCN(c2ccccc2)CC1)N1CCN(c2ccccc2)CC1	none (no result: NS1 function inh)
CS(=O)(=O)c1[nH]nc(-c2cccc(Cl)c2)c1C#N	none
Fc1ccc(NCc2ccccc2F)cc1Cl	none
COc1ccc(NS(=O)(=O)c2ccc(C)c(C(=O)NCCCn3ccnc3)c2)cc1	none (no result: NS1 function inh, Pf growth 96h, Pf growth 48h, SARS PLpro yeast)
CCCS(=O)(=O)NC(=O)C1(C)CCN(C(=O)c2cccc(OC(F)(F)F)c2)C1 (configuration not stated)	none (no result: NS1 function inh, Pf growth 96h, Pf growth 48h, SARS PLpro yeast)
COCCN(C(=O)COC(=O)C1CC1C)c1c(N)n(Cc2ccccc2)c(=O)[nH]c1=O (configuration not stated)	Pf growth 48h inconclusive (no result: NS1 function inh)
COc1ccc(CCC(C(O)C(F)(F)F)S(=O)c2ccccc2)cc1 (configuration not stated)	Pf growth 96h 2.1µM, Pf growth 48h inconclusive
Cc1ccc([N+](=O)[O-])cc1S(=O)(=O)N1CCN(C)CC1	none
CCN1CCN(C(CNS(=O)(=O)c2cccs2)c2cccnc2)CC1 (configuration not stated)	none
O=C(COc1ccccc1)Nc1cccc(-c2cn3cccnc3n2)c1	Pf growth 96h 6.57µM, Pf growth 48h 9.28µM
O=C(/C=C/[C@H]1O[C@@H](n2ccc(=O)[nH]c2=O)[C@H](O)[C@@H]1O)N[C@@H](Cc1ccccc1)C(=O)O	none (no result: NS1 function inh, Pf growth 96h, Pf growth 48h, SARS PLpro yeast)
CC(=O)c1ccc(NC(=O)CN2CCN(CC(=O)Nc3ccc(C(C)=O)cc3)CC2)cc1	none
O=C(c1nnsc1S(=O)c1ccc(Cl)cc1)N1CCOCC1 (configuration not stated)	RE007 growth inh inconclusive, Pf growth 48h 17µM (no result: NS1 function inh)
CCC(c1nnnn1CCOC)N1CCN(c2nc3ccccc3s2)CC1 (configuration not stated)	none
O=C(CN1C(=O)c2ccccc2S1(=O)=O)Nc1cc(S(=O)(=O)N2CCCCC2)ccc1Cl	Pf growth 96h inconclusive (no result: NS1 function inh)
CC1(C)CC(N2CCN(Cc3ccccc3)CC2)=CC(=[N+]2CCCCC2)C1	Pf growth 96h 0.52µM, Pf growth 48h 0.83µM
Cc1ccc(C(=O)CC(C(=O)O)c2cn(CCC#N)c3ccccc23)cc1 (configuration not stated)	NS1 function inh inconclusive, Pf growth 96h inconclusive (no result: Pf growth 48h)
Cc1ccc(-c2nc3cc(Br)cnc3nc2-c2ccc(C)cc2)cc1	Pf growth 96h 15µM, Pf growth 48h inconclusive (no result: NS1 function inh)
Cc1ccc(NC(=O)CC(C)S(=O)(=O)c2ccc3c(c2)NC(=O)CO3)cc1C (configuration not stated)	Pf growth 96h 11.7µM, Pf growth 48h inconclusive
c1cn2c(NC3CCCCC3)c(-c3ccc(SC4CCCCC4)cc3)nc2cn1	Pf growth 96h inconclusive, Pf growth 48h 3.7µM (no result: NS1 function inh)
COc1ccc(S(=O)(=O)N2CCCCCC2)cc1NC(=O)CN1C(=O)NC(C)(c2ccc(C)cc2)C1=O (configuration not stated)	Pf growth 96h inconclusive, Pf growth 48h inconclusive (no result: NS1 function inh)
O=C(N/N=C/c1sc(N2CCOCC2)nc1-c1ccccc1)c1ccccc1F	Pf growth 96h inconclusive, Pf growth 48h inconclusive
O=C(COc1ccccc1)N=C1SC2CS(=O)(=O)CC2N1Cc1ccccc1 (configuration not stated)	Pf growth 96h 13µM, Pf growth 48h inconclusive, SARS PLpro yeast inconclusive
Nc1ccccc1C(=O)NCc1ccco1	none
CS(=O)(=O)N1CCCCC1c1cc(C(=O)NCc2ccc(Cl)c(Cl)c2)no1 (configuration not stated)	none (no result: NS1 function inh, Pf growth 96h, Pf growth 48h, SARS PLpro yeast)
